ChEMBL document CHEMBL3988442, “University of Dundee, Small-Polar-MMV Screening Library” (2021)
The whole screen tested about 48,000 compounds, of which about 13,000 (27%) showed an effect of 50% or more. The list shows a part of the results.

The compounds below were run on Wolbachia pipientis (assay: Anti-Wolbachia Cell-Based Screen). Conditions: 5 µM.
Type: functional
Set-up: scale not given: in the data most compounds retested in dose-response had high values

| Structure (SMILES) | Percent Effect [%] |
| --- | --- |
| COc1cccc(C(=O)N2CCOCC2CN(C)C)c1OC.O=CO (centres undefined) | 3.966 |
| O=C(C(NCc1cccc(F)c1F)c1ccccc1)N1CCOCC1 (centres undefined) | -0.9973 |
| Cc1cccc(C(=O)N2CCCCC2c2ccc(CN(C)C)cc2)c1 (centres undefined) | 14.25 |
| COCCN1CCC(CNC(=O)c2cc(Cl)c[nH]2)CC1 | 92.15 |
| Cc1cnc(NC(=O)N2CCC(N3CCCCC3=O)CC2)s1 | 0.5285 |
| c1cnnc(N[C@@H]2CC[C@@H]3CN(Cc4c[nH]c5ccccc45)C[C@@H]32)c1 | 81.26 |
| CC(C)Oc1cc(N2C[C@H](C3CC3)[C@@H](N)C2)nc(N)n1 | 12.97 |
| Cc1ccc(C(=O)NCCCS(=O)(=O)c2ccccc2)c(=O)[nH]1 | 14.19 |
| Cc1nc(N(C)C)nc(C)c1NS(=O)(=O)c1ccc(OC(F)(F)F)cc1 | 120.1 |
| CC(C)c1nc(C2CCCN(c3ncccn3)C2)no1 (centres undefined) | 10.51 |
| CN1[C@H](CO)C[C@H](CNCc2ccc(CO)o2)[C@@H]1c1ccccc1F | -6.438 |
| CCN(Cc1c(F)cccc1Cl)c1cc(C2CCNCC2)nc(C)n1 | 117.3 |
| CCNC(=O)N1CCN(c2nc3ccccc3n2C)CC1 | 113.5 |
| c1cc(-c2noc(C3CCC3)n2)cc(N2CCCCC2)n1 | -13.71 |
| COc1ccc(C(=O)N2CCN3C(=O)CNC(=O)[C@@H]3C2)cc1 | -1.212 |
| CC(C)c1ccc(CNC(C)c2ccc(S(C)(=O)=O)cc2)cc1 (centres undefined) | 0.134 |
| CCc1cnc(C)nc1NCc1nc(COC)no1 | 13.28 |
| CNC(=O)C1CN(C(C)C)CCN1c1ncccn1 (centres undefined) | 82.95 |
| Cl.Cn1nc(C2CCN(C(=O)CCN3CCOCC3)CC2)c2cccnc21 | 110.8 |
| Cc1noc(C)c1-c1cccc(C2CN(S(=O)(=O)N(C)C)CCO2)n1 (centres undefined) | 137.9 |
| COCC[C@]1(O)CCN(C(=O)c2cnn(C)c2)C[C@H]1C | -13.07 |
| O=C(NC1CCCC1)c1cc(Cn2cnc3ccccc32)on1 | -23.61 |
| Cc1ccc(CN2CCNC(=O)C2CC(=O)N2CCSCC2)o1 (centres undefined) | -50.4 |
| N#Cc1cccc(OCCCN2CCN(C(=O)c3ccoc3)CC2)c1 | -11.27 |
| CCN(CC(=O)Nc1cc(C(C)(C)C)no1)Cc1ccc(Cl)s1 | 1.082 |

| Structure (SMILES) | Percent Effect [%] |
| --- | --- |
| Cc1ccccc1NC(=O)CNC(C)COc1ccccc1 (centres undefined) | -5.07 |
| COc1ccc(CN2CCOC[C@H](OCCC(C)C)C2)cc1 | 0.3051 |
| CN(Cc1ccccc1)CC1CC2(CO1)CN(c1nncs1)C2 (centres undefined) | 4.017 |
| Cc1noc(C)c1S(=O)(=O)N1CCC(Oc2cccnn2)CC1 | -5.902 |
| Cc1ccc(CN2CCNC(=O)C2CC(=O)NCc2n[nH]c(C)n2)cc1 (centres undefined) | 3.294 |
| O=C(O)C(F)(F)F.O=C(c1ccsc1)N1CCO[C@@H]2CN(Cc3cccs3)C[C@@H]2C1 | 14.76 |
| COC(=O)C1CN(CC(=O)Nc2cccc(OC)c2)c2ccccc21 (centres undefined) | 10.48 |
| Cc1cc(CNC(=O)NCc2cccs2)ccc1S(C)(=O)=O | -12.59 |
| CC(C)CN1C(=O)CO[C@@H]2CN(C(=O)N3CCOCC3)C[C@H]21 | -11.7 |
| Cc1ccccc1CN1CCN(C(=O)CCn2ccccc2=O)CC1 | -43.85 |
| CC(C)=CCC/C(C)=C\CNCc1ccco1 | -4.355 |
| C[C@@H]1CC[C@@H](C)N1C(=O)c1cc(COc2ccccc2)[nH]n1 | 96.55 |
| Cc1cnn(CC2CCCN2CC(=O)N(C)Cc2ccsc2)c1 (centres undefined) | -8.163 |
| CNC(=O)CN(C)S(=O)(=O)c1c(Br)cc2[nH]c(=O)oc2c1Cl | -6.435 |
| Cc1ccc(CN2CC[C@H]3[C@H]2CCN3S(=O)(=O)C2CC2)s1.O=C(O)C(F)(F)F | -4.175 |
| Cc1cccc(N2CCOCC3(C2)CN(c2ccccc2)C(=O)CO3)n1.O=C(O)C(F)(F)F (centres undefined) | 109.1 |
| COc1cc(CN)c(OC)c2c1OCO2.Cl | -2.392 |
| c1ccc2c(CC3CN(Cc4nccs4)CCO3)cccc2c1 (centres undefined) | -0.1296 |
| CCS(=O)(=O)c1ncc(CN(C)CCc2ccccn2)n1CCOC | -7.108 |
| CC(C)c1cc(C(=O)N(C)C(C)c2nccs2)no1 (centres undefined) | -2.417 |
| Clc1ccc(C2(NCc3noc(C4CC4)n3)CCCC2)cc1 | 6.408 |
| CN1CCCC(c2cccc(CCC(=O)NCc3ccccn3)n2)C1 (centres undefined) | 93.1 |
| CCn1cnnc1C1CCN(C(=O)c2ccc3ccccc3n2)CC1 | 136.7 |
| CCCc1ccc(C(C)Nc2ncnc3c2CCNC3)cc1 (centres undefined) | -93.4 |
| O=C(Cc1cccnc1)N1CCC2(CCN(C3CCOC3)CC2)C1 (centres undefined) | 6.84 |

| Structure (SMILES) | Percent Effect [%] |
| --- | --- |
| Cc1ccc(-c2nc(CN3CCCC(Cn4cncn4)C3)co2)cc1 (centres undefined) | 142.7 |
| O=C(c1cc2ccccc2o1)N1CCN(Cn2cc(Cl)cn2)CC1 | -7.476 |
| COCCN1CCN(Cc2c(C3CCNCC3)[nH]c3ncccc23)CC1.Cl | 66.52 |
| CCC1CN(Cc2nnc(C3CC3)o2)CCC(=O)N1Cc1ccccc1 (centres undefined) | 1.6 |
| Cc1ncncc1C(=O)N1C[C@H]2CC[C@@H]1CN(C(=O)c1ccncc1)C2 | -6.558 |
| NCCC(=O)N1CCC2(CC1)CN(C(=O)Cc1ccc(Cl)cc1)CCO2 | 115.1 |
| Cn1nccc1CNC(=O)Nc1cc(C(F)(F)F)c[nH]c1=O | -6.749 |
| CC1CCN(C(=O)[C@H]2C[C@@H]3CCN(CC4CCOCC4)C[C@H]3O2)CC1.O=C(O)C(F)(F)F | -1.273 |
| CCCN1CCC(c2nc3ccc(-c4cccc(F)c4)cn3n2)CC1.O=C(O)C(F)(F)F | 109.7 |
| COCC(=O)NC[C@@]1(COc2cnccn2)C[C@@H](O)[C@@H](O)C1.Cl | -5.232 |
| Cc1cn2c(n1)CCC(NC(=O)CCCn1cncn1)C2 (centres undefined) | 102.3 |
| Cn1c(SCc2noc(-c3ccsc3)n2)nnc1C1CCS(=O)(=O)C1 (centres undefined) | -1.02 |
| CN(C)c1ncc(CNC(=O)Nc2ccccc2F)n1C | -5.654 |
| CN(C)c1cccc(C(=O)N2CCn3c(nnc3-c3ccccc3)C2)c1 | 0.7654 |
| CCC(CO)N(Cc1ccccn1)C(=O)c1ccc(C)c(Cl)c1 (centres undefined) | -8.3 |
| CN(CC1CCC1)C(=O)c1ccc(-c2nc(C3CC3)n[nH]2)cc1 | 0.7414 |
| CCO[C@@H]1CC[C@H]2[C@H]1OCCN2C(=O)c1nn(C)c2ccccc12 | 106.4 |
| CN(CC1CCCN(S(C)(=O)=O)C1)c1cnn(C)c1 (centres undefined) | 7.496 |
| Cc1ccc(C(=O)N2CCCCC2CNC(N)=O)s1 (centres undefined) | -21.76 |
| CC(C)c1noc(CN(C)C(=O)c2ncn[nH]2)n1 | 4.654 |
| COC(=O)[C@H]1CN(S(C)(=O)=O)CCN1S(C)(=O)=O | -6.679 |
| CC(C)N(C)C(=O)c1ccc(CNc2ncc(C#N)cc2Cl)cc1 | -8.928 |
| CCCc1nc(N2Cc3cnn(Cc4ccc(F)cc4)c3C2)no1 | 5.743 |
| CC(C)n1cnnc1CCNCc1cn(CCC(N)=O)c2ccccc12 | -8.335 |
| Cc1cc(C(=O)N2C[C@@H]3COC[C@]3(c3nnc(C)o3)C2)on1 | 27.9 |

| Structure (SMILES) | Percent Effect [%] |
| --- | --- |
| O=C1CCc2cc(S(=O)(=O)NC(=O)c3ccc4c(c3)CCO4)ccc2N1 | -17.2 |
| CCC1CCCCN1C(=O)c1ccc2[nH]nnc2c1 (centres undefined) | 1.78 |
| Cc1ccc(-c2ncc(C(=O)N3CCCN4CCC[C@H]4C3)c(O)n2)cc1 | -8.702 |
| CO[C@@H]1CC[C@H]2[C@H]1OCCN2C(=O)COc1ccc(C)cc1 | 102.2 |
| CN(Cc1ccco1)C[C@H]1OC[C@@H]2CCN(Cc3ccccn3)C[C@@H]21.O=C(O)C(F)(F)F.O=C(O)C(F)(F)F.O=C(O)C(F)(F)F | 0.7755 |
| COCCOc1ccnc(-c2noc([C@@H]3CCCN3CC(C)C)n2)c1 | -7.911 |
| CCOc1ccc(C(=O)N2CCC(Oc3ccccc3)(C(=O)O)CC2)o1 | -0.9818 |
| Cc1cc(C)n(-c2nc(C(=O)NCCN3CCC(C)CC3)cs2)n1 | 74.92 |
| Cc1nnc(NC(=O)CN2CCCC(Cn3cncn3)C2)s1 (centres undefined) | -2.603 |
| O=C1NCCN(Cc2cccnc2)C1CC(=O)N1CCc2n[nH]cc2C1 (centres undefined) | -19.58 |
| Cc1ocnc1C(=O)N1CCN(CCOc2ccccc2)CC1 | 109.9 |
| COCCN1C(=O)[C@]2(CC[C@@H]3CN(C(=O)NC(C)C)C[C@@H]32)N=C1C | 32.84 |
| CC(C)(C)C(=O)N1CCN(C(=O)Nc2cnn(CC(F)F)c2)CC1 | 14.61 |
| Cc1cnc(CN2CCN(C(C)c3nc(C(C)C)no3)CC2)cn1 (centres undefined) | 10.96 |
| CCC(O)CN1CCN(C(=O)c2sccc2C(C)C)CC1 (centres undefined) | 113.4 |
| COCCN1C(=O)CC[C@]12CC[C@@H](NCc1nccs1)CC2.O=C(O)C(F)(F)F | -1.329 |
| CCCN(C(=O)c1csnn1)C1CCCN(Cc2ccccc2)C1 (centres undefined) | 2.292 |
| CCC(=O)N1CCC2(CC1)CC(NC(=O)N(C)C)c1cc(C)ccc12 (centres undefined) | 98.52 |
| O=C(C1CC12CCC2)N1CCC(n2cc(-c3ccsc3)nn2)CC1 (centres undefined) | -51.66 |
| COCC1CC2(CCN(Cc3ccccn3)CC2)CN1c1ncccn1.O=C(O)C(F)(F)F.O=C(O)C(F)(F)F.O=C(O)C(F)(F)F (centres undefined) | 0.4015 |
| CCOc1ccc(-c2c(-c3ccccc3)ncn2C2CCNC2)cn1 (centres undefined) | 5.482 |
| Cc1cc(C(=O)Nc2ccn(CCCN3CCCC3)n2)c(C)o1 | 100.8 |
| CC(=O)Nc1sccc1C(=O)C(C)(C)C | 20.74 |
| C[C@H]1CN(c2ccccn2)C[C@@]12CCN(c1cccnc1)C2=O.O=C(O)C(F)(F)F.O=C(O)C(F)(F)F | 96.67 |
